Experimental data reported in PubChem BioAssay (NCI).
Compounds without any hit were thinned out: in the full panel of roughly 79,000, 15% have a hit. Values without a mark were called inactive. Active and inactive are the calls of the source. Rule as the data show it: active = growth inhibition above about 70%; inactive = the rest.

How the values were obtained:
[1] = NCI Yeast Anticancer Drug Screen. Data for the wt1 strain (AID 149);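 also: 0% = growth of vehicle-treated wt1 cultures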; settings: S. cerevisiae wt1 strain (SPY 50644) growth inhibition, stronger effect = higher value
Method in brief: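 Each compound is tested on wt1 yeast and the loss of growth versus vehicle gives the inhibition value.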

[2] = NCI Yeast Anticancer Drug Screen. Data for the rad50EPP+ strain (AID 151);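 also: 0% = growth of vehicle-treated control cultures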; settings: S. cerevisiae rad50 mutant strain, stronger effect = higher value
Method in brief: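 Vehicle-normalised growth inhibition; rad50EPP+ yeast strain, altered in DNA damage repair, compound-treated.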

[3] = NCI Yeast Anticancer Drug Screen. Data for the mgt1 strain (AID 153); settings: S. cerevisiae mgt1 mutant growth inhibition, stronger effect = higher value
Method in brief: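 Vehicle-normalized growth inhibition is determined in mgt1 yeast, a strain selected for a defined alteration in DNA repair or cell cycle control.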

[4] = NCI Yeast Anticancer Drug Screen. Data for the rad50 strain (AID 155);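 also: 0% = growth of vehicle-only cultures of the same strain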; settings: S. cerevisiae rad50 strain growth inhibition, stronger effect = higher value
Method in brief: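 Vehicle-treated cultures provide the reference for the growth inhibition reported for compound-exposed, repair-deficient yeast.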

[5] = NCI Yeast Anticancer Drug Screen. Data for the mec2-1 strain (AID 157); settings: S. cerevisiae mec2-1 strain, stronger effect = higher value
Method in brief: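 Mutant yeast (mec2-1) grown with compound; growth inhibition relative to vehicle control reported.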

[6] = NCI Yeast Anticancer Drug Screen. Data for the rad14 strain (AID 159);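 also: 0% = growth of vehicle-treated control cultures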; settings: S. cerevisiae rad14 strain growth inhibition, stronger effect = higher value
Method in brief: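 Inhibition of growth is reported for a repair-deficient yeast mutant following compound treatment, calculated relative to cultures that received vehicle.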

[7] = NCI Yeast Anticancer Drug Screen. Data for the sgs1 mgt1 strain (AID 161);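 also: 0% = growth of cultures given vehicle only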; settings: S. cerevisiae sgs1 mgt1 strain, stronger effect = higher value
Method in brief: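 This yeast growth screen uses a strain with defined DNA-repair lesions; compound-treated growth is compared with vehicle-treated growth.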

[8] = NCI Yeast Anticancer Drug Screen. Data for the CLN2oe strain (AID 163);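 also: 0% = growth of vehicle-only control cultures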; settings: S. cerevisiae CLN2oe strain, stronger effect = higher value
Method in brief: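 Compounds are applied to yeast harbouring a defined cell-cycle control change; reduced growth compared with vehicle-treated controls gives the value.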

[9] = NCI Yeast Anticancer Drug Screen. Data for the cln2 rad14 strain (AID 165);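 also: 0% = growth equal to vehicle treated cultures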; settings: S. cerevisiae cln2 rad14 strain, stronger effect = higher value
Method in brief: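 Readout is yeast growth inhibition versus vehicle-treated controls, using a strain with cln2 and rad14 alterations exposed to compound.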

[10] = NCI Yeast Anticancer Drug Screen. Data for the bub3 strain (AID 167); settings: S. cerevisiae bub3 mutant strain, stronger effect = higher value
Method in brief: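 Mutant yeast screening strain plus compound; vehicle-treated cultures serve as the 0% inhibition reference.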

[11] = NCI Yeast Anticancer Drug Screen. Data for the wt2 strain (AID 169); settings: S. cerevisiae wt2 strain growth inhibition, stronger effect = higher value
Method in brief: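 Against vehicle-treated controls, the growth of yeast exposed to each compound was compared, and the inhibition was recorded.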

[12] = NCI Yeast Anticancer Drug Screen. Data for the mlh1 strain (AID 171);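 also: 0% = growth of vehicle-treated control cultures of the same strain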; settings: S. cerevisiae mlh1 strain growth inhibition, stronger effect = higher value
Method in brief: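 Measured: yeast growth. Reference: vehicle-treated controls. Organism: strain with a defined alteration affecting DNA damage repair or cell cycle control, treated with compound.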

[13] = NCI Yeast Anticancer Drug Screen. Data for the sgs1 strain (AID 173);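 also: 0% = growth of vehicle-only control cultures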; settings: S. cerevisiae sgs1 mutant, stronger effect = higher value
Method in brief: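 Each compound was added to cultures of the altered yeast strain. Growth was recorded, and inhibition was derived by comparison with vehicle controls.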

[14] = NCI Yeast Anticancer Drug Screen. Data for the mlh1 rad18 strain (AID 175); settings: S. cerevisiae mlh1 rad18 strain growth inhibition, stronger effect = higher value
Method in brief: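 Genetically defined yeast (DNA repair-deficient) exposed to compounds; growth inhibition determined relative to vehicle.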

[15] = NCI Yeast Anticancer Drug Screen. Data for the rad18 strain (AID 177); settings: S. cerevisiae rad18 mutant growth inhibition, stronger effect = higher value
Method in brief: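 Vehicle-treated cultures served as the baseline for scoring compound-induced growth inhibition in DNA-repair-mutant yeast.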

[16] = at 5.0 µM (retest, dose inferred, filed as 0.5)
[17] = at 50.0 µM (retest, dose inferred, filed as 5.0)

SMILES: O=C(Nc1ccn(C2CC(O)C(COC(c3ccccc3)(c3ccccc3)c3ccccc3)O2)c(=O)n1)c1ccccc1 (stereo unspecified)
- growth inhibition ([1]; at 1.2 µM): -40%
- growth inhibition ([1]; at 3.7 µM): -22%
- growth inhibition ([1]; at 11.0 µM): 94% (active)
- growth inhibition ([1]; at 33.0 µM): 94% (active)
- growth inhibition ([1]; at 100.0 µM): 89% (active)
- growth inhibition ([2]; at 1.2 µM): -26%
- growth inhibition ([2]; at 3.7 µM): -10%
- growth inhibition ([2]; at 11.0 µM): -9%
- growth inhibition ([2]; at 33.0 µM): 10%
- growth inhibition ([2]; at 100.0 µM): -15%
- growth inhibition ([3]; at 1.2 µM): -22%
- growth inhibition ([3]; at 3.7 µM): 14%
- growth inhibition ([3]; at 11.0 µM): 81% (active)
- growth inhibition ([3]; at 33.0 µM): 82% (active)
- growth inhibition ([3]; at 100.0 µM): 79% (active)
- growth inhibition ([4]; at 1.2 µM): -44%
- growth inhibition ([4]; at 3.7 µM): 20%
- growth inhibition [4, 16]: 85% (active)
- growth inhibition ([4]; at 11.0 µM): 89% (active)
- growth inhibition ([4]; at 33.0 µM): 87% (active)
- growth inhibition [4, 17]: 94% (active)
- growth inhibition ([4]; at 50.0 µM): 43.2%
- growth inhibition ([4]; at 100.0 µM): 83% (active)
- growth inhibition ([5]; at 1.2 µM): -43%
- growth inhibition ([5]; at 3.7 µM): -1%
- growth inhibition [5, 16]: 64%
- growth inhibition ([5]; at 11.0 µM): 91% (active)
- growth inhibition ([5]; at 33.0 µM): 91% (active)
- growth inhibition [5, 17]: 83% (active)
- growth inhibition ([5]; at 50.0 µM): 97.6% (active)
- growth inhibition ([5]; at 100.0 µM): 88% (active)
- growth inhibition ([6]; at 1.2 µM): -32%
- growth inhibition ([6]; at 3.7 µM): 9%
- growth inhibition ([6]; at 11.0 µM): 78% (active)
- growth inhibition ([6]; at 33.0 µM): 81% (active)
- growth inhibition ([6]; at 100.0 µM): 78% (active)
- growth inhibition [7, 16]: 50%
- growth inhibition [7, 17]: 94% (active)
- growth inhibition ([7]; at 50.0 µM): 37.6%
- growth inhibition ([8]; at 1.2 µM): -15%
- growth inhibition ([8]; at 3.7 µM): 36%
- growth inhibition ([8]; at 11.0 µM): 96% (active)
- growth inhibition ([8]; at 33.0 µM): 94% (active)
- growth inhibition ([8]; at 100.0 µM): 92% (active)
- growth inhibition [9, 16]: 83% (active)
- growth inhibition [9, 17]: 96% (active)
- growth inhibition ([9]; at 50.0 µM): 92.8% (active)
- growth inhibition ([10]; at 1.2 µM): -34%
- growth inhibition ([10]; at 3.7 µM): -11%
- growth inhibition [10, 16]: 89% (active)
- growth inhibition ([10]; at 11.0 µM): 81% (active)
- growth inhibition ([10]; at 33.0 µM): 84% (active)
- growth inhibition [10, 17]: 95% (active)
- growth inhibition ([10]; at 50.0 µM): 81.5% (active)
- growth inhibition ([10]; at 100.0 µM): 82% (active)
- growth inhibition ([11]; at 1.2 µM): -15%
- growth inhibition ([11]; at 3.7 µM): 1%
- growth inhibition ([11]; at 11.0 µM): 81% (active)
- growth inhibition ([11]; at 33.0 µM): 84% (active)
- growth inhibition ([11]; at 100.0 µM): 79% (active)
- growth inhibition ([12]; at 1.2 µM): -43%
- growth inhibition ([12]; at 3.7 µM): -19%
- growth inhibition ([12]; at 11.0 µM): 74% (active)
- growth inhibition ([12]; at 33.0 µM): 79% (active)
- growth inhibition ([12]; at 100.0 µM): 74% (active)
- growth inhibition ([13]; at 1.2 µM): 6%
- growth inhibition ([13]; at 3.7 µM): 3%
- growth inhibition ([13]; at 11.0 µM): 84% (active)
- growth inhibition ([13]; at 33.0 µM): 85% (active)
- growth inhibition ([13]; at 100.0 µM): 79% (active)
- growth inhibition [14, 16]: 87% (active)
- growth inhibition [14, 17]: 95% (active)
- growth inhibition ([14]; at 50.0 µM): 94.8% (active)
- growth inhibition ([15]; at 1.2 µM): -35%
- growth inhibition ([15]; at 3.7 µM): 21%
- growth inhibition ([15]; at 11.0 µM): 86% (active)
- growth inhibition ([15]; at 33.0 µM): 85% (active)
- growth inhibition ([15]; at 100.0 µM): 83% (active)

SMILES: CC1=Cc2ccc(C)cc2C(=O)C1=O
- growth inhibition ([1]; at 1.2 µM): -10%
- growth inhibition ([1]; at 3.7 µM): 8%
- growth inhibition ([1]; at 11.0 µM): 41%
- growth inhibition ([1]; at 33.0 µM): 99% (active)
- growth inhibition ([1]; at 100.0 µM): 99% (active)
- growth inhibition ([2]; at 1.2 µM): 34%
- growth inhibition ([2]; at 3.7 µM): 54%
- growth inhibition ([2]; at 11.0 µM): 71% (active)
- growth inhibition ([2]; at 33.0 µM): 95% (active)
- growth inhibition ([2]; at 100.0 µM): 99% (active)
- growth inhibition ([3]; at 1.2 µM): 27%
- growth inhibition ([3]; at 3.7 µM): 42%
- growth inhibition ([3]; at 11.0 µM): 60%
- growth inhibition ([3]; at 33.0 µM): 100% (active)
- growth inhibition ([3]; at 100.0 µM): 99% (active)
- growth inhibition ([4]; at 1.2 µM): 3%
- growth inhibition ([4]; at 3.7 µM): 6%
- growth inhibition [4, 16]: 31%
- growth inhibition ([4]; at 11.0 µM): 53%
- growth inhibition ([4]; at 33.0 µM): 99% (active)
- growth inhibition [4, 17]: 99% (active)
- growth inhibition ([4]; at 50.0 µM): 99.1% (active)
- growth inhibition ([4]; at 100.0 µM): 98% (active)
- growth inhibition ([5]; at 1.2 µM): 2%
- growth inhibition ([5]; at 3.7 µM): 21%
- growth inhibition [5, 16]: -7%
- growth inhibition ([5]; at 11.0 µM): 42%
- growth inhibition ([5]; at 33.0 µM): 100% (active)
- growth inhibition [5, 17]: 99% (active)
- growth inhibition ([5]; at 50.0 µM): 99.4% (active)
- growth inhibition ([5]; at 100.0 µM): 99% (active)
- growth inhibition ([6]; at 1.2 µM): 18%
- growth inhibition ([6]; at 3.7 µM): 31%
- growth inhibition ([6]; at 11.0 µM): 79% (active)
- growth inhibition ([6]; at 33.0 µM): 99% (active)
- growth inhibition ([6]; at 100.0 µM): 99% (active)
- growth inhibition [7, 16]: 43%
- growth inhibition [7, 17]: 99% (active)
- growth inhibition ([7]; at 50.0 µM): 99.3% (active)
- growth inhibition ([8]; at 1.2 µM): 2%
- growth inhibition ([8]; at 3.7 µM): 2%
- growth inhibition ([8]; at 11.0 µM): 9%
- growth inhibition ([8]; at 33.0 µM): 18%
- growth inhibition ([8]; at 100.0 µM): 94% (active)
- growth inhibition [9, 16]: 0%
- growth inhibition [9, 17]: 99% (active)
- growth inhibition ([9]; at 50.0 µM): 98.2% (active)
- growth inhibition ([10]; at 1.2 µM): 0%
- growth inhibition ([10]; at 3.7 µM): -3%
- growth inhibition [10, 16]: 36%
- growth inhibition ([10]; at 11.0 µM): 2%
- growth inhibition ([10]; at 33.0 µM): 44%
- growth inhibition [10, 17]: 99% (active)
- growth inhibition ([10]; at 50.0 µM): 99.3% (active)
- growth inhibition ([10]; at 100.0 µM): 99% (active)
- growth inhibition ([11]; at 1.2 µM): -7%
- growth inhibition ([11]; at 3.7 µM): -6%
- growth inhibition ([11]; at 11.0 µM): 4%
- growth inhibition ([11]; at 33.0 µM): -1%
- growth inhibition ([11]; at 100.0 µM): 98% (active)
- growth inhibition ([12]; at 1.2 µM): 12%
- growth inhibition ([12]; at 3.7 µM): 11%
- growth inhibition ([12]; at 11.0 µM): 71% (active)
- growth inhibition ([12]; at 33.0 µM): 99% (active)
- growth inhibition ([12]; at 100.0 µM): 99% (active)
- growth inhibition ([13]; at 1.2 µM): -1%
- growth inhibition ([13]; at 3.7 µM): 8%
- growth inhibition ([13]; at 11.0 µM): 65%
- growth inhibition ([13]; at 33.0 µM): 99% (active)
- growth inhibition ([13]; at 100.0 µM): 99% (active)
- growth inhibition [14, 16]: 66%
- growth inhibition [14, 17]: 99% (active)
- growth inhibition ([14]; at 50.0 µM): 99.2% (active)
- growth inhibition ([15]; at 1.2 µM): 25%
- growth inhibition ([15]; at 3.7 µM): 28%
- growth inhibition ([15]; at 11.0 µM): 66%
- growth inhibition ([15]; at 33.0 µM): 99% (active)
- growth inhibition ([15]; at 100.0 µM): 98% (active)
